Data published in ChEMBL document CHEMBL3988442, “University of Dundee, Small-Polar-MMV Screening Library” (2021).
Screen size: about 48,000 compounds; about 13,000 (27%) showed an effect of 50% or more. The list shows a part of the results.

Each compound was assayed on Wolbachia pipientis (assay: Anti-Wolbachia Cell-Based Screen). Conditions: 5 µM.
Type: functional
Design: scale not given: in the data most compounds retested in dose-response had high values

With `COCCN1C(=O)C2(CCC(C(=O)Nc3ccc(F)cc3)CC2)N=C1C` (centres undefined) as the compound, how does the “Percent Effect” value read?
The value was 17.41%.

For `O=C(CCN1C[C@@H]2CC[C@H]1C2)N1CCN(c2cccc(Cl)c2)C(=O)C1`, which “Percent Effect” value is on record?
The value was 108.3%.

With `CCc1ncc2c(n1)CN(C(=O)CNC(=O)C(C)C)C2` as the compound, how does the “Percent Effect” value read?
The value was -10.3%.

For `CCc1nc(C2CCCN2C(=O)CCNS(C)(=O)=O)no1` (centres undefined), which “Percent Effect” value is on record?
Its value is 1.725%.

With `COc1cccc(N2CC3(CCN(c4ccc(C)nn4)C3)CC2=O)c1` (centres undefined) as the compound, how does the “Percent Effect” value read?
Its value is 3.863%.

How did the “Percent Effect” value turn out when `CN(C)c1ccc(CNC(=O)Nc2ccc(S(=O)(=O)C(F)F)cc2)cc1` was run?
Its value is -8.512%.

For `Cn1ncc2c(N[C@@H]3CS(=O)(=O)C[C@H]3O)nc(C(C)(C)C)nc21`, which “Percent Effect” value is on record?
Its value is -3.65%.

Which “Percent Effect” value does the source give for `COc1cccc(CN(C)CCCn2cnc3c(N)ncnc32)c1` here?
The value was 85.72%.

With `CC1(C)[C@H](Cc2cc(CN3CCCCC3)on2)C[C@@H]1NS(C)(=O)=O` as the compound, how does the “Percent Effect” value read?
Its value is -2.638%.

`CNC(=O)CCOC(=O)c1cccc(-n2ccc(C(F)(F)F)n2)c1` was tested. Which “Percent Effect” value did it give?
The value was -14.03%.

`Cc1cc(Cl)c(C)c(S(=O)(=O)N2CCN(Cc3ccncc3)CC2)c1Cl` was tested. Which “Percent Effect” value did it give?
The value was 94.36%.

`Cn1nc(CN2CCCC2)c2c1CN(C(=O)Nc1cccc(F)c1)CC2.O=C(O)C(F)(F)F` was tested. Which “Percent Effect” value did it give?
The value was -17.26%.

With `Cc1ccc(CN2C[C@@H](c3ccccc3)[C@@]3(CCNC3=O)C2)o1` as the compound, how does the “Percent Effect” value read?
Its value is 33.3%.

With `O=C(NCc1cscn1)NC1CCN(c2ncccc2Cl)C1` (centres undefined) as the compound, how does the “Percent Effect” value read?
Its value is -8.414%.

Which “Percent Effect” value does the source give for `Cc1nc2c(c(N3CCN(c4ncccc4C(N)=O)CC3)n1)CCNC2` here?
Its value is -20.98%.

How did the “Percent Effect” value turn out when `CC(O)CCN(C)S(=O)(=O)Cc1ccc(Br)cc1` (centres undefined) was run?
Its value is -1.579%.

Which “Percent Effect” value does the source give for `Cc1ccc(CNC(=O)NC(C)Cn2cccn2)cn1` (centres undefined) here?
The value was 102.7%.

Which “Percent Effect” value does the source give for `Cn1c(CN2CCOC(CNc3cccnn3)C2)nnc1C1CC1` (centres undefined) here?
The value was 105.6%.

With `O=C1NCC2(CCCN(Cc3ccccc3F)C2)Oc2ccccc21` (centres undefined) as the compound, how does the “Percent Effect” value read?
Its value is -7.876%.

How did the “Percent Effect” value turn out when `CCCc1nc(C(=O)NC(COC)c2ccnn2C)cs1` (centres undefined) was run?
Its value is 113.9%.

For `CCCNC(=O)c1nc2c(o1)CN(c1ncccn1)C2`, which “Percent Effect” value is on record?
The value was -1.924%.

How did the “Percent Effect” value turn out when `CC(C)(C)n1ncc(NCC(O)c2ccccc2)c(Cl)c1=O` (centres undefined) was run?
Its value is 108.9%.

`CCCn1nnc(NCc2cc(Br)cc(Br)c2OC)n1` was tested. Which “Percent Effect” value did it give?
Its value is 116%.

For `COc1ccc(-c2n[nH]cc2CN(C)CCc2scnc2C)c(F)c1`, which “Percent Effect” value is on record?
Its value is -15.83%.

For `O=C(CC[C@@H]1CCCN2CCCC[C@H]12)NCCc1nc(O)cc(O)n1`, which “Percent Effect” value is on record?
The value was -15.21%.

`c1coc(CN2Cc3nccn3CC(Cn3cncn3)C2)c1` (centres undefined) was tested. Which “Percent Effect” value did it give?
Its value is 1.02%.

How did the “Percent Effect” value turn out when `CCNc1cc2c(nn1)CCN(C(=O)C1COc3ccccc3O1)C2` (centres undefined) was run?
The value was -8.562%.

For `Cc1ncsc1C(=O)NCCSCCCO`, which “Percent Effect” value is on record?
Its value is -0.9457%.

`Cc1cc(CNC(=O)C2CCC(=O)N(Cc3ccccc3F)C2)on1` (centres undefined) was tested. Which “Percent Effect” value did it give?
Its value is -7.53%.

For `CC(=O)N1CCC2(CC1)COCCN2CCN(C)C.O=C(O)C(F)(F)F.O=C(O)C(F)(F)F`, which “Percent Effect” value is on record?
The value was 6.129%.

For `O=C(O)C(F)(F)F.O=C(O)C(F)(F)F.c1cncc(COCc2nnc3n2CCN(Cc2cccs2)C3)c1`, which “Percent Effect” value is on record?
Its value is -10.65%.

Which “Percent Effect” value does the source give for `Cc1ccc(N2CCOC(C)(C(=O)N(C)C)C2)nn1` (centres undefined) here?
Its value is 160%.

With `CCn1cc(CN(C)S(=O)(=O)c2ccc(NC(C)=O)cc2)cn1` as the compound, how does the “Percent Effect” value read?
Its value is 5.791%.

How did the “Percent Effect” value turn out when `CN1CCN(c2ncccn2)CC(C(=O)N(C)C)C1` (centres undefined) was run?
The value was 92.05%.

With `CCc1cnc2c(c1NCc1ccncc1)c(=O)n(C)c(=O)n2C` as the compound, how does the “Percent Effect” value read?
Its value is -11.7%.

For `CCC(C)(C)NC(=O)C1CC(=O)N(CC2CC2)C1` (centres undefined), which “Percent Effect” value is on record?
Its value is 3.552%.

How did the “Percent Effect” value turn out when `CNC(=O)C(NC(C)=O)c1ccc(F)c(F)c1` (centres undefined) was run?
The value was -14.34%.

For `O=C(CC1CC1)N1CCC2(CCCN(c3ncccn3)C2)CC1`, which “Percent Effect” value is on record?
Its value is -10.65%.

`Cc1ccnn1CCC(=O)N1CCCC[C@@]2(C)[C@@H]1CCC(=O)N2C` was tested. Which “Percent Effect” value did it give?
Its value is 76.68%.

`O=S1(=O)C[C@@H]2[C@H](C1)N(Cc1ncc[nH]1)CCN2C/C=C/c1ccccc1` was tested. Which “Percent Effect” value did it give?
Its value is -2.971%.

How did the “Percent Effect” value turn out when `Cc1ccc(NC2CCN(C(=O)c3cccc4ncccc34)CC2)nn1` was run?
The value was 0.6647%.

`COc1ccc(CNc2cc(-c3nc(C)no3)ccn2)c(OC)c1` was tested. Which “Percent Effect” value did it give?
The value was -6.518%.

How did the “Percent Effect” value turn out when `CCC1(CC)C(=O)NC(=O)N=C1Nc1ccc(C)cc1` was run?
The value was 121.1%.

With `CCc1noc(C)c1C(=O)N1CCCC1Cn1cc(C)cn1` (centres undefined) as the compound, how does the “Percent Effect” value read?
Its value is 5.124%.

Which “Percent Effect” value does the source give for `CN(Cc1ccc(C(N)=O)cc1)c1ccc(C(F)(F)F)cn1` here?
Its value is 16.53%.

With `CC(C)CNC(=O)[C@H]1CCS(=O)(=O)[C@@H]2CN(Cc3cccnc3)C[C@H]12` as the compound, how does the “Percent Effect” value read?
The value was 94.11%.

For `C[S+]([O-])c1nncn1CC(=O)c1ccc(Br)cc1` (centres undefined), which “Percent Effect” value is on record?
The value was -5.183%.

Which “Percent Effect” value does the source give for `O=C(NC1CCC1)[C@H]1C[C@@H]2CN(CC3CC3)C[C@H]1O2.O=C(O)C(F)(F)F` here?
The value was 120%.

Which “Percent Effect” value does the source give for `Fc1cccnc1N1CCC(NCc2cccc3cn[nH]c23)C1` (centres undefined) here?
Its value is 4.996%.

With `O=C1OCCN1Cc1cccc(C(F)(F)F)c1F` as the compound, how does the “Percent Effect” value read?
The value was -20.92%.

For `Cc1cnn(CC2CCCN2CC(=O)Nc2cc(C(C)C)no2)c1` (centres undefined), which “Percent Effect” value is on record?
The value was 129.6%.

`COc1cc(F)c(S(=O)(=O)NCc2ccnc(N(C)C)n2)cc1OC` was tested. Which “Percent Effect” value did it give?
Its value is 0.6803%.

For `CCc1nc(CC(=O)N2CCn3c(nnc3C(C)C)C2)cs1`, which “Percent Effect” value is on record?
Its value is 3.887%.

`CN1CCCN(c2nccc(-c3c[nH]nc3C3CCCCC3)n2)CC1` was tested. Which “Percent Effect” value did it give?
The value was 25.46%.

Which “Percent Effect” value does the source give for `O=C1Nc2ccccc2CC12CCCN2Cc1ccc(C(F)(F)F)cc1` (centres undefined) here?
Its value is 105.2%.

For `CN(C)c1cncc(C2CCN(C(=O)CO)CC2)n1`, which “Percent Effect” value is on record?
The value was -8.172%.

How did the “Percent Effect” value turn out when `Cc1cc2n(n1)CC(CNC1CCN(Cc3ccccc3C)CC1)CN2` (centres undefined) was run?
The value was -1.399%.

`CCOc1ccc(-c2c(-c3ccccc3)ncn2C2CCNC2)cn1` (centres undefined) was tested. Which “Percent Effect” value did it give?
The value was 5.482%.

Which “Percent Effect” value does the source give for `Cc1cc(C(=O)NCCSC2CCCC2)no1` here?
Its value is -0.7527%.

How did the “Percent Effect” value turn out when `Cc1cc(C)c(CNC(=O)C2CCCN(c3cnccn3)C2)c(=O)[nH]1` (centres undefined) was run?
Its value is 0.7586%.

Which “Percent Effect” value does the source give for `CS(=O)(=O)CCCC(=O)Nc1cc(-c2cccc(F)c2F)n[nH]1` here?
The value was 87.07%.

How did the “Percent Effect” value turn out when `Cc1noc([C@@H]2C[C@@H]3CCN(c4nnc(C)s4)C[C@H]3O2)n1.O=C(O)C(F)(F)F` was run?
Its value is 122.4%.

With `CCC(C)(O)CNc1ccc(S(=O)(=O)C(F)F)cc1` (centres undefined) as the compound, how does the “Percent Effect” value read?
Its value is -17.2%.

Which “Percent Effect” value does the source give for `O=C(CSC(F)(F)F)N1CCC2(CCCN(C3CCOCC3)C2=O)C1` (centres undefined) here?
Its value is 96.55%.
